Results from article PMC4336329 (PLoS ONE, 2015).
Among all 310,000 compounds or so, about 2,200 (0.71%) showed an effect of 50% or more. The effect is printed as a negative number. This excerpt belongs to a sample that is enriched for strong results.

target: human ether-à-go-go-related gene (hERG) potassium channel (human, UniProt Q12809); experiment: primary screen, population patch clamp on CHO cells stably expressing hERG; higher = less effect of the substance
Sequence (Q12809 whole entry, looked up): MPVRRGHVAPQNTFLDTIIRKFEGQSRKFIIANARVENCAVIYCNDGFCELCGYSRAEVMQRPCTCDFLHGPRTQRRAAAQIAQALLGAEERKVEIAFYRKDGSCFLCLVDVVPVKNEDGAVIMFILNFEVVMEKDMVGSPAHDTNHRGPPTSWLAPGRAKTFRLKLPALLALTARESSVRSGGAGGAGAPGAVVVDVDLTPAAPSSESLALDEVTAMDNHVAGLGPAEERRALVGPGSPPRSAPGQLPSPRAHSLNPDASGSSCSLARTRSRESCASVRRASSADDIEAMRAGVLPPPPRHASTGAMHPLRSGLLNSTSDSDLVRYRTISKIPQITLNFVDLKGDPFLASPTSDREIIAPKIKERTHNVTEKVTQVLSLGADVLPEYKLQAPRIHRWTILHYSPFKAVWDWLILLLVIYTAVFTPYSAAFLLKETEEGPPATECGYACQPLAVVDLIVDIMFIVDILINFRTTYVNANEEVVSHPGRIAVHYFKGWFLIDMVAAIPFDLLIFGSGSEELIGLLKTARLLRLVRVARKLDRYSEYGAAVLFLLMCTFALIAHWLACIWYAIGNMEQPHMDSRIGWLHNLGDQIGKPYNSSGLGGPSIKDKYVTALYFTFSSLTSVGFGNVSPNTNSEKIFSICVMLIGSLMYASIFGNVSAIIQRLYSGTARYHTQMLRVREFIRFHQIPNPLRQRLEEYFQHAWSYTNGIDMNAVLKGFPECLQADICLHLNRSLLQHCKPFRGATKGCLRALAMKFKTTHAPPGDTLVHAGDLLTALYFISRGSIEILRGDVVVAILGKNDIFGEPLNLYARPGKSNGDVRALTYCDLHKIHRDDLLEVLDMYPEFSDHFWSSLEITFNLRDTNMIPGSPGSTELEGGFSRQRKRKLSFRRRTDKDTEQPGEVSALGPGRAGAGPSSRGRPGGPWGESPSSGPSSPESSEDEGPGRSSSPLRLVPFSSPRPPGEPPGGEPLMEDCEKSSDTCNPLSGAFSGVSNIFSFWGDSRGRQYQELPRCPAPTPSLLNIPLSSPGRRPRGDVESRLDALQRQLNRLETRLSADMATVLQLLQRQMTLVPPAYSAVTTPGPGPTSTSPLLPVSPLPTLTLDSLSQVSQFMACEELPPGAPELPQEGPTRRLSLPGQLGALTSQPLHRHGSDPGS

| SMILES | hERG current change (%, negative = inhibition) at 1uM [%] |
| --- | --- |
| Nc1nc(SCC(=O)c2cccs2)n[nH]1 | 6.15 |
| O=C(/C=C/c1ccccc1)N1CCCN(C(=O)/C=C/c2ccccc2)CC1 | -44 |
| COc1ccccc1-n1c([S-])c(C(=O)Nc2ccccc2C(F)(F)F)[n+]2ccc(C(=O)NCCO)cc12 | 12.9 |
| CCn1cc(C(=O)NCCCN2CC(C)CC(C)C2)c(=O)c2cc(S(=O)(=O)N(C)C)ccc21 (centres unmarked) | -17.3 |
| CC(C)CN1CCN(Cc2cccn2-c2ccccn2)CC1CCO (centres unmarked) | -18.8 |
| CC(=O)Oc1cc2c(cc1Cl)C1(CC(c3ccccc3Cl)O2)CC(C)(C)NC(=S)N1 (centres unmarked) | 4.5 |
| COc1cc(OC)cc(C(=O)OCC(=O)N(C)c2ccccc2)c1 | 9.32 |
| CCOc1ccc(N(C(=O)CNS(=O)(=O)c2ccccc2)C(CC)C(=O)NCc2ccco2)cc1 (centres unmarked) | 4.35 |
| O=C(NCCCN1CCCC1=O)c1cccc(NS(=O)(=O)c2ccccc2)c1 | 13.4 |
| COc1cccc(C(=O)C2CCCN(Cc3ccccn3)C2)c1 (centres unmarked) | -0.481 |
| Nc1nc(Br)c2ccccc2c1-c1ccccc1 | 9.58 |
| Cc1ccc(NC(=O)CCC(=O)NNC(=O)COc2ccccc2)c(C)c1 | 7.32 |
| Clc1ccc2[nH]c3c(NCCN4CCOCC4)ncnc3c2c1 | -2.76 |
| NC(=O)C1CCN(CC(=O)Nc2ccccc2C(=O)NC2CC2)CC1 | 10.7 |
| COc1ccc(/C=N/NC(=O)c2ccc(F)cc2)cc1CN1CCc2cc(OC)c(OC)cc2C1C (centres unmarked) | -99.1 |
| CCOC(=O)C1=C(CSc2nncn2C)NC(=O)NC1c1cc(OCC)ccc1OCC (centres unmarked) | 5.34 |
| Cc1ccc(OCC(O)Cn2c(=N)n(CCN3CCOCC3)c3ccccc32)cc1.Cl (centres unmarked) | -9.7 |
| COc1ccc(CCC(=O)Nc2nc3ccccc3[nH]2)cc1OC | -51.1 |
| CCOC(=O)C1(CCOc2ccccc2)CCN(Cc2ccc(COC)o2)CC1 | -41.9 |
| COc1cc(SC)ccc1C(=O)OCC(=O)NC1CCCC1 | 9.49 |
| CCN(CC)CCn1c(=N)n(CC(O)COc2ccccc2)c2ccccc21.Cl (centres unmarked) | -20.5 |
| COc1ccccc1-n1cnc(N)c1C(C)=O | 6.83 |
| Cc1ccccc1OCCN=Cc1c(O)n(C)c(=O)n(C)c1=O | 10.2 |
| COc1cccc(NC(=S)N2CCN(c3ccc([N+](=O)[O-])cc3)CC2)c1 | -9.45 |
| CCNC(=O)c1cc2c(=O)n3cccc(C)c3nc2n(CCc2ccccc2)c1=N | -90.7 |
| Cl.OC(COc1ccccc1)CN1CCN(CC(O)COc2ccccc2)CC1 (centres unmarked) | -19.5 |
| CC(NC(=O)CSc1nc2ccccc2c(=O)n1CCCO)c1ccccc1 (centres unmarked) | -0.931 |

| SMILES | hERG current change (%, negative = inhibition) at 1uM [%] |
| --- | --- |
| Cn1c(CCN2CCN(c3ccccn3)CC2)nc2cc(NC(=O)COc3ccccc3)ccc21 | -67 |
| C[C@]12CCC3C(CCC4=C/C(=N/OCC(=O)NC(CCC(=O)O)C(=O)O)CC[C@@]43C)C1CCC2O (some centres unmarked) | 10.5 |
| O=C(C1CC1)N1CCN(c2ccnc3cc(Cl)ccc23)CC1 | -31.6 |
| Nc1nc(CN2CCN(C(c3ccccc3)c3ccccc3)CC2)nc(Nc2ccccc2)n1 | 10.2 |
| O=C(CSc1nc(-c2cccs2)nc2ccccc12)NC1CCS(=O)(=O)C1 (centres unmarked) | 17.3 |
| O=C(NCCCn1ccnc1)/C(=C\c1ccc(Br)cc1)NC(=O)c1ccccc1 | -82.1 |
| O=C(CSc1nnc(-c2ccco2)n1Cc1ccccc1)NC(=O)NCc1ccco1 | -15.6 |
| CN(C)CCNc1nc2c(c(=O)[nH]c(=O)n2C)n1CC(O)COc1ccc(Cl)cc1Cl (centres unmarked) | -30.6 |
| Cl.OC(c1cccc(Cl)c1)(c1cccc(Cl)c1)C1CN2CCC1CC2 (centres unmarked) | -69.6 |
| CCCc1cc(C(=O)N2CCCC(N3CCN(c4ccccc4C)CC3)C2)n(C)n1 (centres unmarked) | 3.48 |
| COc1ccccc1/C(C)=N/NC(=S)NCc1ccccc1 | 0.32 |
| COc1ccc(C2c3ccc(O)cc3Oc3ncn(Cc4ccco4)c(=N)c32)cc1OC (centres unmarked) | -75.9 |
| COCCCn1c(=N)c(C(=O)NCC2CCCO2)cc2c(=O)n3cccc(C)c3nc21 (centres unmarked) | -74.8 |
| O=C(Nc1ccc(F)cc1)c1nc[nH]c1C(=O)O | 18.5 |
| CN(C)CCCN(C(=O)c1ccco1)c1nc2ccc(Cl)cc2s1.Cl | -14.7 |
| Cc1c(NC(=S)N2CCN(c3cccc(Cl)c3)CC2)c(=O)n(-c2ccccc2)n1C | 9.46 |
| CCC(CC)NCCOC(=O)c1ccc([N+](=O)[O-])cc1 | -3.41 |
| O=C(CCCCCBr)N1CCC(CC2CC(c3ccc(Cl)cc3)=NO2)(C(=O)NCC2CCCCC2)CC1 (centres unmarked) | -37.5 |
| Cc1ccc(C(=O)ON=C2CCN(c3ccc([N+](=O)[O-])cc3)CC2)cc1 | -21.2 |
| O=C(Nn1cnnc1)c1cc([N+](=O)[O-])cc([N+](=O)[O-])c1 | 5.11 |
| Cc1cc(NC(=O)c2cc(-c3ccccc3)on2)n(-c2ccccc2)n1 | 7.88 |
| CC1CCc2c(sc3ncnc(NCCN4CCOCC4)c23)C1 (centres unmarked) | -13.1 |
| COCCn1c(SCc2ccccc2)nc2c1c(=O)[nH]c(=O)n2C | 11.8 |
| COc1cc(C(CCN2CCCC2)c2c(OC)cc(OC)c3c(C)cc(=O)oc23)cc(OC)c1OC (centres unmarked) | -69 |
| CCCn1c2ccccc2c2cnn(CC(=O)NC3CCCC(C)C3C)c(=O)c21 (centres unmarked) | 11.4 |
| O=C(c1cccc(Cl)c1)N1CCC(c2nc3ccccc3[nH]2)CC1 | -0.145 |
